# The list is not random: actives were taken first. Their share in the collection is about 1.3%.
# TrxR1 inh: rat TrxR1 inhibition. recombinant rTrxR1, NADPH fluorescence consumption, selenite substrate. Potency, µM (series often up to 114 µM), usual class: inhibitors. 390,000 tested, 1% active. AID 588453; further: nearly all actives have a fitted effect of over 65% in size
# Target sequence (O89049 whole entry, looked up): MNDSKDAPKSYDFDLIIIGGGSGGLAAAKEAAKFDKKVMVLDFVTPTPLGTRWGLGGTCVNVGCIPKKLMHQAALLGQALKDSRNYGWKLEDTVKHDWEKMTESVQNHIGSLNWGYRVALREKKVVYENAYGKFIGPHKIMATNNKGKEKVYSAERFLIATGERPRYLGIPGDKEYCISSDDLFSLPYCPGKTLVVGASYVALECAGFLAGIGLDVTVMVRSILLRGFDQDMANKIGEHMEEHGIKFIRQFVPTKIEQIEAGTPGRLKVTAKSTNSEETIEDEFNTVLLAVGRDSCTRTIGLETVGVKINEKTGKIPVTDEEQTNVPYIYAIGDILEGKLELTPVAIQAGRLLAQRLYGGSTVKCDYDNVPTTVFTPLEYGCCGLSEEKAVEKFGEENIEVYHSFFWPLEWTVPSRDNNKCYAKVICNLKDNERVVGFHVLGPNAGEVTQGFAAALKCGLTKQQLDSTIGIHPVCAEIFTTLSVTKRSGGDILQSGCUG
#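 Rat TrxR1 (90 nM in the dispensed reagent) was pre-reduced with 400 uM NADPH for 5 min at room temperature, then incubated with compound for 15 min. After 400 uM selenite was added, NADPH fluorescence (Ex 340/Em 450 nm) was followed for 8 min.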
# GALK inh: blocks human galactokinase activity | P51570 | Purified GALK, Kinase-Glo residual ATP luminescence | Potency, µM (top dose mostly 57.5 µM), usual class: inhibitors | 270,000 tested, 0.007% active | AID 1868
#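 GALK at 5 nM final was combined with compound, 35 uM ATP and 100 uM galactose in HEPES pH8.0 with MgCl2 and DTT. The reaction ran one hour at room temperature before luminescent ATP detection.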
# PKM2 activator: activators of human pyruvate kinase M2; P14618; purified PKM2, Kinase-Glo ATP luminescence, activation; response scale: 0% is enzyme alone, no compound; Potency, µM (highest dose often 57.5 µM), actives largely listed as activators; 260,000 tested, 0.34% active; further: nearly all actives have a fitted effect of over 55% in size
#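 ATP formation by purified human PK-M2, quantified via coupled luciferase luminescence after 1 h at room temperature with 0.1 mM ADP and 0.5 mM PEP final.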
# IDH1 R132H inh: human IDH1 R132H inhibition | IDH1-R132H enzyme, NADPH consumption, diaphorase/resazurin fluorescence | Potency, µM (series often up to 76.6 µM), most hits filed as inhibitors | 390,000 tested, 0.093% active | AID 602179; further: nearly all actives have a fitted effect of over 65% in size
#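 IDH1-R132H (0.5 ug/mL dispensed) in pH 7.5 Tris buffer was preincubated 30 min with compound, then given a substrate mix of 0.016 mM NADPH and 2 mM alpha-KG for 80 min at room temperature; remaining NADPH was read by diaphorase/resazurin fluorescence.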
# TrxR1 substrate: is turned over as a substrate by rat TrxR1; purified TrxR1 substrate turnover, NADPH consumption readout; Potency, µM (highest dose often 114 µM); 390,000 tested, 0.01% active; AID 588456; further: nearly all actives have a fitted effect of over 50% in size
#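 Rat TrxR1, dispensed at 90 nM, was prereduced with 400 uM NADPH (final) for 5 min at ~22 deg C, then incubated with compound 15 min before 400 uM selenite. A first-read NADPH fluorescence drop versus no-compound background flagged substrates.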
# Apoferritin bind: candidate novel general anesthetic via apoferritin binding | P02791 | apoferritin/1-aminoanthracene competitive binding, fluorescence | Potency, µM (titrated, usually from 77.5 µM), actives largely listed as inhibitors | 350,000 tested, 0.074% active | AID 485281; further: nearly all actives have a fitted effect of over 20% in size
#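 Horse-spleen apoferritin (10 uM) in 50% saturated 1-aminoanthracene in PBS was incubated 10 min at room temperature with compound. Fluorescence (ex 380, em 535 nm) was normalized to free and bound 1-AMA, with concentration-response fitted by a four-parameter Hill equation.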
# Hits are given with their value; - = inactive; ? = inconclusive; . = no result given; [ ] = dose if it differs, or a comment. The call rests on the fitted dose curve; in most records, active means well fitted curve in the direction sought with a large enough effect; inconclusive means small, poorly fitted or top-dose-only effect, or another doubt; inactive means no such curve, though single readings can be large; an effect the other way counts as inactive or inconclusive.
SMILES,TrxR1 inh,GALK inh,PKM2 activator,IDH1 R132H inh,TrxR1 substrate,Apoferritin bind
OC(CN1C=CCc2ccccc21)c1ccc(Cl)cc1Cl (configuration not stated),-,.,.,.,-[0.0914 µM],.
COc1cc2c(cc1OC)CN(CCC(=O)c1ccc(Br)cc1)CC2,0.282µM,-,.,-,-,-
CCCCCCc1ccc(C(=O)CCN(C)C)cc1,10µM,.,.,.,-,?
Cc1ccc(Nc2ncc(C(=O)N3CCN(c4ccc(F)cc4)CC3)c3ccccc23)cc1Cl,-,.,.,-,-,-
O=C1S/C(=C\C=C\c2ccco2)C(=O)N1c1ccccc1,50µM,-,-,-,-,?
Cc1nnc(NC(=O)CSc2ccc(-c3cccnc3)nn2)s1,-,-,2.8µM,-,-,-
COc1ccccc1NC(=O)Cn1nc(-c2ccc3c(c2)OCCO3)ccc1=O,-,-,-,-,-,11µM
O=c1c(C(c2ccc(Br)cc2)c2c(O)nc3n(c2=O)CCS3)c(O)nc2n1CCS2,1.6µM,-,-,-,-,-
CC(=O)Nc1ccc(S(=O)(=O)CCC(=O)O)cc1,-,-,-,-,-,-
CC(C)C1NC2(C(=O)c3ccccc3C2=O)C2C(=O)N(c3ccc(F)cc3)C(=O)C12 (configuration not stated),45µM,-,-,-,-,-
CCOC(=O)C1=C(c2ccccc2)OC(N)=C(C#N)C1c1cccnc1 (configuration not stated),-,-,-,-,-,-
COc1ccccc1CNC(=O)c1ccc2c(c1)N(Cc1cc(C)ccc1C)C(=O)c1ccccc1S2,-,.,.,-,-,-
COc1ccc(C(=O)Nc2nnc(SCc3cc(=O)c4cc(C)ccc4[nH]3)s2)cc1OC,-,.,.,-,-,-
Cc1c(F)cccc1NS(=O)(=O)c1ccc2c(c1)c(=O)n(C)c(=O)n2C,-,-,3.55µM,-,-,-
COc1ccc(/C=N/NC(=O)c2cccc(C(=O)N/N=C/c3ccc(OC)cc3)n2)cc1,50µM,-,.,-,-,-
COc1cc2c(cc1OC)CN(C(=O)CCNC(=O)c1ccc(Br)cc1)CC2,-,.,.,-,-,.
O=C(NCCc1ccccc1)c1cc(Sc2ccc(F)cc2F)nc2ccccc12,-,.,.,-,-,-
CN(C)CCC(=O)c1ccc(F)cc1,1.12µM,-,-,-,-,-
COC(=O)c1nc(NC(=O)c2cc(OC)c(OC)c(OC)c2)n[nH]1,40µM,-,.,-,-,-
CCCN1C(=O)C(NC(C)=O)c2ccccc21 (configuration not stated),-,-,-,-,-,-
COc1ccc(OCCOC(=O)CN2C(=O)NC3(CCCC3)C2=O)cc1,-,.,.,-,-,.
COc1ccc(C(=O)NCCS(=O)(=O)NCc2ccc(C)cc2)cc1,-,.,.,-,-,.
CCOC(=O)C1CCN(Cc2c(O)ccc3ccccc23)CC1,?,-,-,-,-,-
O=S(=O)(c1ccc2ncn(O)c2c1)N1CCOCC1,-,-,-,-,-,-
O=c1[nH]nc(-c2ccc([N+](=O)[O-])o2)c(=O)[nH]1,12.6µM,.,.,-,-,.
SMILES,TrxR1 inh,GALK inh,PKM2 activator,IDH1 R132H inh,TrxR1 substrate,Apoferritin bind
C=CCN(CC=C)c1cnn(-c2nc3ccccc3[nH]2)c(=O)c1Cl,-,-,-,-,-,-
CN1CCO/C1=C(\C(Cl)=C(Cl)Cl)[N+](=O)[O-],-,-,-,-,-,-
CCS(=O)(=O)N1CCN(S(=O)(=O)c2ccccc2[N+](=O)[O-])CC1,-,-,?,-,-,-
COc1cccc(CCNC(=O)C2CCC(=O)N(Cc3cccc(OC)c3)C2)c1 (configuration not stated),-,-,.,-,-,-
Cc1ccccc1C(=O)NNC(=O)/C=C\C(=O)O,7.1µM,-,-,-,-,-
Cc1c(CNCCCc2ccccc2)c(C(=O)O)c(C)n1Cc1ccc(Cl)cc1,-,.,.,-,-,-
